Cruzain inh Det: inhibitors of Trypanosoma cruzi cruzain with detergent. P25779. purified cruzain, Z-FR-AMC fluorescence, 0.01% Triton. Potency, µM, for the others: max response, negative = inhibition, usual class: inhibitors. actives 0.43% (n = 200,000). AID 1478;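 also: plate controls were neutral wells for no effect and buffer without enzyme for full effect; nearly all actives have a fitted effect of over 40% in size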
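Read-out: AMC fluorescence (360 nm excitation, 450 nm emission), four reads over 2 min, first-to-third difference used. Conditions: cruzain 1.5 nM, Z-FR-AMC 2 uM, pH 5.5 acetate, 5 mM DTT, 0.01% Triton X-100.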
Cruzain inh noDet: inhibitors of Trypanosoma cruzi cruzain without detergent; AID 1476; actives 2.3% (n = 200,000); Potency, µM, inactives show max response, negative = inhibition, actives largely listed as inhibitors; P25779; purified cruzain, Z-FR-AMC fluorescence, no detergent;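 also: plate controls were enzyme without inhibitor for no effect and buffer without enzyme for full effect; nearly all actives have a fitted effect of over 40% in size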
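Detergent-free condition (0.00005% Triton X-100) in acetate buffer pH 5.5 with DTT. 1.5 nM enzyme and compound were pre-mixed 15 min, then 2 uM Z-FR-AMC substrate added; reaction progress from fluorescence change between first and third reads (60 s).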
Papain inh: counter-screen for cruzain inhibitors: papain inhibition; shares compounds with Cruzain inh Det; purified papain, Z-FR-AMC fluorescence cleavage; Potency, µM, for inactives: max response, negative = inhibition, hits mostly inhibitors; actives 41% (n = 410);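 also: 0% = no-compound wells and -100% = no-enzyme wells; nearly all actives have a fitted effect of over 35% in size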
Target sequence (P00784 whole entry, looked up): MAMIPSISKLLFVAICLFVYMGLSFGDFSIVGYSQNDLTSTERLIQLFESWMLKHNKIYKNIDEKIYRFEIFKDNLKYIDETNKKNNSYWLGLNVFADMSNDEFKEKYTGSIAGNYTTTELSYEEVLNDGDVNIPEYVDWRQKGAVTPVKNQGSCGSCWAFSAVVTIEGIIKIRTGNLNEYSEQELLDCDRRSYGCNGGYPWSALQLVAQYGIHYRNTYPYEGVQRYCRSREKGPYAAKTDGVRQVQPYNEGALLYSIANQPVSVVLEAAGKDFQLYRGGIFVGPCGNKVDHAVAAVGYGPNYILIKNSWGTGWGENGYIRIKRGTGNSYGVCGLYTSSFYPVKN
The depositor's hits bear a star; ? = inconclusive; . = no result shown. Only some compounds are listed: those with a hit (about 2.4% of all), similar ones and a draw of the others. Calls follow the shape of the dose curve; as a rule, active = well fitted curve in the direction sought with a large enough effect; inconclusive = small, poorly fitted or top-dose-only effect, or another doubt; inactive = no such curve, though single readings can be large; an effect the other way counts as inactive or inconclusive. Potency is read from the fitted curve at half-maximal effect.

SMILES	Cruzain inh Det	Cruzain inh noDet	Papain inh
CCN(CC)S(=O)(=O)c1ccc(C(=O)OCC(=O)Nc2sc3c(c2C#N)CCCCC3)cc1	-10%	?	.
Cc1ccc(CNC(=O)c2ccc(CS(=O)(=O)c3ccccc3C)o2)cc1	-2%	-2%	.
COc1ccc(OCCCn2c(CCNC(=O)C3CCCCC3)nc3ccccc32)cc1	.	.	-9%
O=C(Cn1c(=O)oc2cc(S(=O)(=O)NC3CCCC3)ccc21)Nc1ccc(F)c(F)c1	-6%	0%	.
CCOc1ccc(CNCc2c(C(=O)O)n(Cc3ccc(OC)cc3)c3ccccc23)cc1	-8%	16%	.
COC(=O)c1ccc2c(c1)N(Cc1ccccc1)C(=O)c1ccccc1S2(=O)=O	0%	-8%	.
CC(C)c1cnc2c(c1SCc1ccc([N+](=O)[O-])cc1)c(=O)n(C)c(=O)n2C	1%	1%	.
CCc1ccc2[nH]c(=O)c(CN(Cc3ccccc3)Cc3nnnn3Cc3ccco3)cc2c1	-12%	6%	.
O=C(NCCCO)c1ccc2nc(-c3ccco3)c(-c3ccco3)nc2c1	.	.	28µM*
Cc1cccc2cc(CN(Cc3ccccc3)Cc3nnnn3Cc3ccccc3)c(=O)[nH]c12	.	.	-7%
COc1ccc(OC)c(Nc2nc(C3CC3)nc3c2nnn3Cc2ccccc2)c1	-10%	-5%	.
COc1ccc(NC(=O)N2CCc3c(sc4c3CCCC4)C2c2ccc(F)cc2)cc1 (configuration not stated)	-2%	?	.
CCCCOC(=O)c1ccc(NC(=O)c2cc3c(=O)n4cccc(C)c4nc3n2C)cc1	-2%	1%	.
C/C(CC(=O)Nc1cc(Cl)ccc1Cl)=N\NC(N)=S	1µM*	1µM*	2.8µM*
CCc1ccccc1NC(=O)Cn1c(=O)n(Cc2ccc3c(c2)OCO3)c(=O)c2ccc(C(=O)NC3CCCCC3)cc21	5%	-9%	.
Cn1nc(-c2ccc(F)cc2)nc2c(=O)n(C)c(=O)nc1-2	.	.	-4%
CCn1nc(-c2ccccc2C)nc2c(=O)n(C)c(=O)nc1-2	.	.	-9%
CCOC(=O)c1cc(-c2ccccc2)n(-c2cccc(C(=O)Nc3cccc(C(C)=O)c3)c2)c1C	-1%	?	.
CC(C)(C)OC(=O)N1CCC(c2c(C(=O)Nc3ccc4c(c3)OCCO4)cnn2-c2ccccc2)CC1	-11%	14%	.
COc1cc(OC)cc(-c2nc(-c3ccccc3OC)no2)c1	-1%	?	.
COc1ccc(-c2nc3c(=O)n(C)c(=O)nc-3n(C)n2)cc1	.	.	-10%
COc1ccccc1N1CCN(C(=O)C2CCN(S(=O)(=O)Cc3ccccc3)CC2)CC1	-7%	?	.
Cc1ccc(S(=O)(=O)N2CCc3cc(C(=O)Nc4c(F)cccc4F)ccc32)cc1	-1%	?	.
CS(=O)(=O)CC[C@@H](C(=O)NCCc1ccccc1)N1Cc2ccccc2C1=O	0%	-4%	.
CCOC(=O)c1c(C)[nH]c(C)c1S(=O)(=O)N1CCCC(C(=O)N2CCN(c3cc(C)ccc3C)CC2)C1 (configuration not stated)	-8%	?	.
SMILES	Cruzain inh Det	Cruzain inh noDet	Papain inh
O=C(COC(=O)CCSc1ccccc1Cl)Nc1ccc(F)cc1F	14µM*	13µM*	-2%
COc1ccccc1N1CCN(C(=O)CN(c2ccccc2OC)S(=O)(=O)c2ccccc2)CC1	3%	?	8%
CCOc1ccc(C(=O)NCC(c2ccc3c(c2)OCO3)N2CCN(c3ccc(F)cc3)CC2)cc1 (configuration not stated)	0%	-4%	.
CCc1nnc(SC(CC)C(=O)Nc2cc(C)ccc2C)c2cc3occc3n12 (configuration not stated)	-8%	-15%	.
CCc1cnc2c(c1SCc1cc(OC)cc(OC)c1)c(=O)n(C)c(=O)n2C	-1%	-6%	.
CC(=O)c1ccc(NC(=O)COC(=O)CCC(=O)c2cccs2)cc1	-1%	-1%	.
CCSc1nnc(NC(=O)/C=C/c2ccc3c(c2)OCO3)s1	16µM*	16µM*	7%
Cc1ccc(Cn2ccnc2SCC(=O)NCc2ccccc2)cc1	-2%	2%	.
COc1cccc(-n2ccnc2SCC(=O)Nc2ccc(Cl)c(Cl)c2)c1	-7%	4%	.
C=CCNc1sc(C(=O)c2ccccc2)c(N)c1C#N	-6%	-7%	.
Cc1ccc(N(CC(O)Cn2c3ccccc3c3ccccc32)S(=O)(=O)c2ccc(F)cc2)cc1 (configuration not stated)	11%	8%	.
Nc1cc(C(=O)OCC(=O)NCc2ccc(F)cc2)ccc1Cl	4%	0%	.
O=C(O)c1c(Sc2ccccc2)c2cc(Cl)ccc2n1Cc1ccc(Cl)cc1	28µM*	?	28µM*
CN1C(=O)/C(=N\OC(=O)c2cccc3ccccc23)c2ccccc21	3.2µM*	7.9µM*	16µM*
O=C(Cc1ccc(NC(=O)N2CCCCc3ccccc32)cc1)NCc1ccccc1Br	-3%	-25%	.
Cn1nc(-c2ccncc2)nc2c(=O)n(C)c(=O)nc1-2	.	.	-7%
Nc1c(-c2nc(-c3ccc4c(c3)OCO4)cs2)c2ccccn2c1C(=O)c1ccc(Cl)cc1	0%	?	.
Cc1ccc(NC(=O)Cn2c(=O)n(CC3CCC(C(=O)NC(C)C)CC3)c(=O)c3sccc32)cc1 (configuration not stated)	-1%	-2%	.
COc1cc(-c2nc(-c3ccc(NC(=O)c4ccc5c(c4)OCO5)cc3)no2)cc(OC)c1OC	-3%	?	.
Cc1cccc(NC(=O)CSc2nc3ccc(NC(=O)CSc4nnnn4-c4ccccc4)cc3s2)c1C	-2%	?	.
S=C(c1ccc(-c2cccc(Cl)c2)o1)N1CCOCC1	-25%	-14%	.
COc1cc(/C=c2\sc3nc(-c4ccncc4)nn3c2=O)ccc1OC(C)=O	-1%	?	.
O=c1oc2ccccc2cc1-c1csc(NN=C2CCCC2)n1	-10%	-12%	.
CSc1nc(N(CCO)CCO)c2sc3nc(-c4ccco4)c4c(c3c2n1)CCC4	10µM*	3.2µM*	13µM*
COCCNC(=O)c1ccccc1NC(=O)c1nsc2ccccc12	-10%	?	.
SMILES	Cruzain inh Det	Cruzain inh noDet	Papain inh
C/C(CC(=O)Nc1ccc(Cl)c(Cl)c1)=N\NC(N)=S	0.5µM*	0.32µM*	-15%
C[C@H](CCC(=O)O)[C@H]1CC[C@@H]2[C@@H]3[C@@H](O)C[C@H]4C[C@@H](O)CC[C@@]4(C)[C@H]3CC[C@@]21C	-7%	?	4%
CN1CCN(c2ncc3ncc(=O)n(-c4ccccc4)c3n2)CC1	?	20µM*	14µM*
Cc1ccc2cc(CN(Cc3ccco3)Cc3nnnn3Cc3ccco3)c(=O)[nH]c2c1	.	.	-8%
CCc1ccc(OCCn2c(CCNC(=O)C3CCCCC3)nc3ccccc32)cc1	.	.	-5%
Cc1cccc2c1-c1sc(C(=O)NCCCN3CCN(c4cccc(Cl)c4)CC3)cc1CO2	-2%	25%	.
COc1cc(Cl)c(C)cc1NC(=O)Cn1ncc2c(=O)oc3ccccc3c21	-1%	0%	.
COCCn1c(=N)c(C(=O)NCCc2ccc(OC)cc2)cc2c(=O)n3cccc(C)c3nc21	-4%	-3%	.
CCn1nc(-c2ccccc2)nc2c(=O)n(C)c(=O)nc1-2	2.2µM*	1.3µM*	4%
N#Cc1cc(-c2ccc(Cl)cc2)cn(Cc2c(Cl)cccc2Cl)c1=O	0%	-23%	.
CCOC(=O)c1cc2c(=O)n3ccccc3nc2n(Cc2ccco2)c1=NC(=O)c1cccnc1	16µM*	-4%	-58%
COc1ccccc1NC(=O)Cn1c(=O)n(Cc2ccc3c(c2)OCO3)c(=O)c2oc3ccccc3c21	-1%	-5%	.
